Compound activity deposited in PubChem by The Scripps Research Institute Molecular Screening Center.
NOD2 RIPK2 PPI: inhibitors of human NOD2-RIPK2 interaction; inhibition, % at 4.98 µM; AID 624267; O43353; actives 0.38% (n = 360,000); CHO BLA complementation NOD2-RIPK2, CCF4 ratio; in the data active means inhibition above about 21%;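 further: 0% = vehicle only and 100% = reference blocker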
TLR9-MyD88 inh: TLR9-MyD88 interaction inhibition; Q9NR96+Q99836; CHO BLA complementation TLR9-MyD88, CCF4 FRET ratio; inhibition, % at 4.98 µM; actives 0.21% (n = 340,000); AID 504734;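 active means inhibition above the mean over all tested compounds plus 3 SD, cut at about 21% in these data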;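 further: 0% = DMSO only wells and 100% = clavulanate BLA inhibitor control wells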
rCAG binder: binds r(CAG) RNA repeats. r(CAG) RNA repeat, TO-PRO-1 dye displacement fluorescence. inhibition, % at 3 µM. actives 1.3% (n = 370,000);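 active means inhibition above the plate cutoff, the mean of all test compounds on that plate plus 3 SD, cut at about 35% in these data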;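 further: 0% = DMSO alone and 100% = 100 µM mitoxantrone as full dye displacement; higher means more dye released from RNA so lower well fluorescence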
TLR4-MyD88 BLA: blocks binding of human TLR4 to MyD88; O00206+Q99836; HeLa CL3-4 TLR4/MyD88 BLA complementation, FRET ratio; inhibition, % at 8.4 µM; actives 0.18% (n = 200,000); AID 861; in the data active means inhibition above about 25%;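 further: 0% = vehicle and 100% = reference inhibitor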
PRMT1 inh: inhibitors of human PRMT1; Q99873; inhibition, % at 2.79 µM; recombinant PRMT1, activity-based probe fluorescence polarization; actives 1.3% (n = 370,000);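 active means inhibition above about 21% made by adding two undisclosed values, limit read from the data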
ABHD5-PLIN5 inh: ABHD5-PLIN5 protein interaction inhibition; Split G. princeps luciferase complementation, luminescence, 4 h; inhibition, % at 4 µM; actives 0.78% (n = 360,000); AID 602281;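 active means inhibition above the mean inhibition across every tested compound plus 3 SD, cut at about 22% in these data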;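 further: 0% = DMSO only wells and the 100% control is not disclosed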
Target sequence (Q00G26 whole entry, looked up): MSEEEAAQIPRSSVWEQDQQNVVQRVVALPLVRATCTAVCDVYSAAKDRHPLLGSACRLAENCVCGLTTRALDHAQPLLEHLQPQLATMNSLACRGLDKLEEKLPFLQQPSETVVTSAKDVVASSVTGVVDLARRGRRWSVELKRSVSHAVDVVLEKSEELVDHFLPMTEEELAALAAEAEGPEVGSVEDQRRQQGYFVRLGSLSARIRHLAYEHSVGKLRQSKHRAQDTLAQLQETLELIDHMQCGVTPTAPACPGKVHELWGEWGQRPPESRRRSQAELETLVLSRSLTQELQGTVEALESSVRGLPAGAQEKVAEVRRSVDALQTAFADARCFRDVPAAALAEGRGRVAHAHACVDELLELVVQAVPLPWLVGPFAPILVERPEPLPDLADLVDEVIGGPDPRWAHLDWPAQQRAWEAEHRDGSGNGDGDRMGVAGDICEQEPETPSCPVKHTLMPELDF
Target sequence (Q8WTS1 whole entry, looked up): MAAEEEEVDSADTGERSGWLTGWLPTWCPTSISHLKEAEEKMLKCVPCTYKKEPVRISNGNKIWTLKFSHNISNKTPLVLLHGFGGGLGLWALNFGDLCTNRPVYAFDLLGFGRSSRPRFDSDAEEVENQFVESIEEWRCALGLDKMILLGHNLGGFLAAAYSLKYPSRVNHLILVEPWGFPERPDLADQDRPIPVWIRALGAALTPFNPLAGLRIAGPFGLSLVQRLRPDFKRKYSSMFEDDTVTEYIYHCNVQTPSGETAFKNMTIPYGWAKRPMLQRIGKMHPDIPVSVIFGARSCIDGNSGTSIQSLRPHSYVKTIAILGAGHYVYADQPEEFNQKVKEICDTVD
PRMT1 confirm: confirmation of human PRMT1 inhibitors. shares compounds with PRMT1 inh. inhibition, % at 2.79 µM. AID 687036. actives 42% (n = 3,300). recombinant His-PRMT1, activity-based probe fluorescence polarization;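 active means mean inhibition across replicates above the hit cutoff derived for the earlier primary screen, cut at about 22% in these data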
* hit, by the source's call; x = no result shown. The list is not random: actives were taken first. Their share in the collection is about 3.3%.

SMILES	NOD2 RIPK2 PPI	TLR9-MyD88 inh	rCAG binder	TLR4-MyD88 BLA	PRMT1 inh	ABHD5-PLIN5 inh	PRMT1 confirm
O=C1C(CSCc2ccccc2)NC(=S)N1c1ccccc1 (stereo not given)	0.5	x	5.7	x	26.6*	-5.2	67.8*
CC[N+]1(C)CCC(O)(c2ccc(OC)cc2)C(C(=O)c2ccc(OC)cc2)C1 (stereo not given)	1.3	-2.2	1.9	x	26.1*	7.4	12.8
Cc1ccc2[nH]c(=O)c(C(c3nnnn3CC3CCCO3)N3CCCc4ccccc43)cc2c1 (stereo not given)	-1.2	-4.7	3.7	5.5	20.3	-8.2	x
CCc1nnc(SCc2ccc([N+](=O)[O-])cc2)nc1CC	-5.8	8.2	-6.1	x	1.8	-4.7	x
CCc1c(O)nc(SCC(=O)Nc2ccccc2)n(-c2ccccc2)c1=O	-16.8	-7.2	3.4	3.3	17.5	-1.1	x
Cc1cc(F)ccc1-c1cc(C(=O)Nc2ccccc2)[nH]n1	-2.2	x	1.4	x	0.4	-2.0	x
Cc1oc(-c2cc(F)ccc2F)nc1CN(C)Cc1ccc2nccnc2c1	-11.1	1.6	-5.0	-1.1	-0.6	-2.5	x
Cc1cc(NS(=O)(=O)c2ccc(NC(=O)CSc3nnc(-c4ccncc4)n3-c3ccccc3)cc2)nc(C)n1	x	x	9.5	x	-1.5	x	x
CC(C)NC(=O)c1sc2nc(-c3cccs3)cc(-c3cccs3)c2c1N	x	x	5.9	4.7	29.8*	x	3.2
O=C(O)Cc1ccc(NC(=O)Nc2ccc3c(c2)OCO3)cc1	4.9	-6.0	1.1	x	-2.2	6.8	x
Cc1cc(-c2n[nH]c(=S)n2N=Cc2c3ccccc3cc3ccccc23)n[nH]1	x	x	11.0	x	42.3*	x	17.3
CN1CCN(CCCNC(=S)Nc2ccc(F)c(Cl)c2)CC1	-1.4	-0.5	-3.5	4.2	-4.8	-1.9	x
O=C(COC(=O)c1ccc2ncsc2c1)NC(=O)c1ccccc1	-7.8	10.4	0.1	-2.8	26.9*	-5.4	2.2
OC(c1ccccc1)c1nc(-c2ccc(Cl)cc2)cs1 (stereo not given)	-3.2	x	2.7	x	-2.6	-7.1	x
COc1ccc2sc(/C=C/c3ccccc3O)[n+](C)c2c1	-8.2	x	-39.4	-5.6	36.3*	-7.0	-0.3
CCCOP(=O)(c1ccc(N(C)C)cc1)C(Nc1ccccc1)c1ccc(C)cc1 (stereo not given)	-4.9	-8.6	-6.3	x	3.8	-1.4	x
CCc1c(O)nc(SCC(=O)Nc2nc3ccccc3s2)n(-c2ccccc2)c1=O	-14.0	-12.7	22.7	x	38.4*	4.4	42.4*
CCOc1ccc(N2C(=O)CC(NCc3ccc(F)cc3)C2=O)cc1 (stereo not given)	4.7	0.9	-4.0	-10.4	54.8*	11.6	2.1
Cn1ccnc1C(O)c1cc(C(C)(C)C)c(O)c(C(C)(C)C)c1 (stereo not given)	8.6	-2.5	-4.5	3.9	36.6*	18.6	12.6
COC(=O)[C@@]12C[C@@H](CC(=O)N3CCCC3)C(=O)N(Cc3ccco3)C1=CCC(C)(C)C2	-2.0	x	-1.6	x	-0.4	4.1	x
CCCCNC(=S)N(CCO)Cc1cc2cc3c(cc2[nH]c1=O)OCCO3	-1.7	-4.0	4.1	x	43.9*	-5.6	-3.9
O=C(NCSc1ccncn1)c1ccccc1	6.9	16.2	-0.9	7.0	49.4*	-5.2	9.2
Cc1ccc(Nc2c(-c3ccc(C)o3)nc3ncccn23)cc1	17.3	5.6	-4.2	x	11.3	2.6	x
CC(=S)/C=C1\Sc2ccccc2N1C	-15.6	1.2	5.6	11.8	39.3*	-24.0	17.1
Cc1cc(C)c2sc(N(CCCN(C)C)C(=O)c3ccc(S(=O)(=O)N4CCCc5ccccc54)cc3)nc2c1	11.0	-0.2	1.2	x	1.9	11.4	x
SMILES	NOD2 RIPK2 PPI	TLR9-MyD88 inh	rCAG binder	TLR4-MyD88 BLA	PRMT1 inh	ABHD5-PLIN5 inh	PRMT1 confirm
Cc1cc(C(=O)Nc2ccc(Nc3ccccc3)cc2)ccc1[N+](=O)[O-]	-5.0	-1.8	9.9	x	28.1*	-2.5	6.1
COc1ccc2c(c1)CC(C1(O)C(=O)Nc3ccccc31)C2=O (stereo not given)	-4.5	-2.0	4.4	4.2	1.5	4.7	x
CC[C@]12c3[nH]c4ccccc4c3CCN1C(=O)C(CC(=O)NCCc1ccccn1)C[C@@H]2C(=O)N1CCN(C(=O)C2CC2)CC1 (stereo not given in full)	-3.7	8.7	0.2	x	4.3	-2.0	x
COc1ccccc1C1C(C(=O)c2ccc(C)o2)=C(O)C(=O)N1c1cc(C)on1 (stereo not given)	-9.2	-1.3	7.7	x	0.1	-24.9	x
Cc1ccc(NC(=S)NCC23C=CC(O2)C2C(=O)N(c4ccc(C)cc4)C(=O)C23)cc1 (stereo not given)	3.6	0.9	3.0	0.4	91.4*	15.3	50.4*
COc1ccc(CCNC(=O)c2cnn3c(C(F)F)cc(C)nc23)cc1OC	-15.3	-4.0	2.7	-10.4	29.6*	-0.9	-0.1
O=C(CNC(=O)c1ccco1)NCC(=O)OCc1ccc(Cl)cc1Cl	-1.3	-17.1	-0.3	x	0.7	2.6	x
O=C(O)c1cccc2c1C(=O)c1ccccc1C2=O	-7.7	-13.9	-0.4	1.9	2.8	1.0	x
Cn1c(=O)c2[nH]c(-c3ccccc3)c(O)c2n(C)c1=O	12.4	16.4	-52.0	-5.0	75.5*	-1.9	23.6*
O=C(NC1CC1)c1[nH]c(C(F)(F)F)nc1-c1ccccc1	4.1	x	2.0	x	1.0	-4.7	x
N#C/C(=C\c1ccccc1[N+](=O)[O-])C(=O)NC1CCCCC1	7.8	-6.3	-18.7	12.5	31.7*	6.7	-1.9
CN1OC[C@@H]2CN3C(=Nc4cc(C(F)(F)F)cc(C(F)(F)F)c4)Sc4ccccc4[C@@H]3C[C@@H]21	x	x	2.2	x	3.8	x	x
COc1ccc(S[C@]2(C(=O)N3CCCC3)CC(=O)N(C(=O)Nc3ccc(C)c(Cl)c3)[C@@H]2c2ccc(OC)cc2)cc1	x	x	8.2	x	2.6	x	x
Cc1ccc(Cl)cc1N1C(=O)CC(Sc2ncccn2)C1=O (stereo not given)	6.4	1.1	3.1	x	31.8*	-4.7	-0.4
COc1ccccc1NC(=O)CSc1nc2c(sc3ccccc32)c(=O)n1CCN(C)C	-3.0	-22.6	-0.1	-9.8	70.4*	14.1	71.9*
Cc1ccc(C)c(NC(=O)CN(C)C(C)C(=O)N2CC(C)CC(C)C2)c1 (stereo not given)	3.4	-16.1	-7.7	x	1.2	-14.9	x
COc1ccc(N2C(=O)CC(NC3CCCCNC3=O)C2=O)cc1 (stereo not given)	0.7	7.3	2.5	0.6	27.9*	4.7	4.9
CC(=O)c1sc2nc(-c3cccs3)ccc2c1N	-1.1	4.7	34.5	5.5	73.1*	-10.2	29.5*
O=C1NN=C2CCCCCCCCCCC12 (stereo not given)	-8.3	-5.4	2.2	x	3.6	-2.8	x
Cc1cc2cc(C(c3nnnn3Cc3ccco3)N3CCc4ccccc4C3)c(=O)[nH]c2cc1C (stereo not given)	-4.5	1.1	25.9	-10.6	69.3*	-7.4	66.3*
